The whole screen tested about 310,000 compounds, of which about 2,200 (0.71%) showed an effect of 50% or more. Effects have a minus sign here. The sample holds strong results, similar compounds and a random draw of the others, so the mix is not that of the screen.
The molecules below were run against human ether-à-go-go-related gene (hERG) potassium channel (human, UniProt Q12809) (assay: primary screen, population patch clamp on CHO cells stably expressing hERG; higher = less effect of the substance).
Chain of human ether-à-go-go-related gene (hERG) potassium channel (Q12809 whole entry, looked up): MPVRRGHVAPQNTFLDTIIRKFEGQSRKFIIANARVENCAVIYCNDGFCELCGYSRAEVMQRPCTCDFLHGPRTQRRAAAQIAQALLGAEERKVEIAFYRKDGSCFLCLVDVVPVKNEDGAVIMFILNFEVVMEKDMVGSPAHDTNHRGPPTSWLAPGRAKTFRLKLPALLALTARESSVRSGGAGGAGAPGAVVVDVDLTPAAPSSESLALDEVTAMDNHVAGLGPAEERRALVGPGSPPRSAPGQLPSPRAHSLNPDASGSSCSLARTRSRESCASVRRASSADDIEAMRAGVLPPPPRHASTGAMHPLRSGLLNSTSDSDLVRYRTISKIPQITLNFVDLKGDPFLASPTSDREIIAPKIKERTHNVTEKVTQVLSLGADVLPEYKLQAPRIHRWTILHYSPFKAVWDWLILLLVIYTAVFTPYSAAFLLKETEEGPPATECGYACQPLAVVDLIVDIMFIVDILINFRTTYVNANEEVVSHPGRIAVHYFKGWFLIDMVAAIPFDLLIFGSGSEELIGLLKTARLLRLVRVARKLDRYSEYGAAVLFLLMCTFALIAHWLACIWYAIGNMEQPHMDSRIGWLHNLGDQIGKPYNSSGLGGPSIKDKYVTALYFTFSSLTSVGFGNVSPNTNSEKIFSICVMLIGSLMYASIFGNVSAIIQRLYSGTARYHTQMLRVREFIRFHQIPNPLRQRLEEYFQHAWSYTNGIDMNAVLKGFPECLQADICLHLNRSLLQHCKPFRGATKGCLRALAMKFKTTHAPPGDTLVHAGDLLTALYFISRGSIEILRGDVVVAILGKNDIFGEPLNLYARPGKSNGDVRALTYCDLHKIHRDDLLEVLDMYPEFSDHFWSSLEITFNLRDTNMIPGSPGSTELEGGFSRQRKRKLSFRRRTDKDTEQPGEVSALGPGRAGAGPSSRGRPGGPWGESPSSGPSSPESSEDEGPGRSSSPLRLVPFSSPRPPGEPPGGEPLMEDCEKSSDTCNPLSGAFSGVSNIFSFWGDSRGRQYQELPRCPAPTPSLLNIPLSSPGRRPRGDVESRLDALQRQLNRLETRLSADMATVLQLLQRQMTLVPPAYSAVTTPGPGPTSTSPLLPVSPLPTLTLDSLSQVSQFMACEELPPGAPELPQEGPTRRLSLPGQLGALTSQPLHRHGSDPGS

| SMILES | hERG current change (%, negative = inhibition) at 1uM [%] |
| --- | --- |
| O=C(O)C(=O)O.c1ccc(COc2ccc(OCCCN3CCCC3)cc2)cc1 | -39.1 |
| O=C(CCCc1ccccc1)N1CCN(C2CCCCC2)CC1 | -23.6 |
| OCC1(Cc2ccc(F)cc2F)CCCN(CCCc2ccccc2)C1 (stereo not drawn) | -56.1 |
| COCCNC(=S)N1CCN(c2ccc(Cl)cc2)CC1 | 1.27 |
| O=C(CN1CCN(CC(=O)Nc2ccc(-c3ccccc3)cc2)CC1)Nc1ccc(F)cc1 | -13.7 |
| CCc1ccc(NC(=O)Nc2cc(C(=O)NCC3CCCO3)ccc2N2CC3CC(C2)c2cccc(=O)n2C3)cc1 (stereo not drawn) | 11.3 |
| CC(C)NC(=O)C1CCN(C2CCN(C(=O)Cc3ccc4c(c3)OCO4)CC2)CC1 | 4.98 |
| O=C(Nc1ccccc1N1CCCCC1)c1cccc([N+](=O)[O-])c1 | 9.68 |
| COc1ccc2[nH]c3c(=O)n(CCN4CCOCC4)cnc3c2c1 | 9.44 |
| Cc1nc2ccccc2nc1CN1CCN(Cc2ccc(F)c(F)c2)C(CCO)C1 (stereo not drawn) | -6.36 |
| COc1ccccc1N1CCc2c(C)nc3c(OC)cccc3c21 | -23.1 |
| CCOC(=O)N1CCN(Cc2cn[nH]c2-c2ccc(-c3ccccc3)cc2)CC1 | 7.03 |
| CCn1cc(C(=O)NCCCN2CCCC(C)C2)c(=O)c2cc(S(=O)(=O)N3CCc4ccccc4C3)ccc21 (stereo not drawn) | -64.2 |
| Cc1ccc(NC(=O)CSc2ccccc2NC(=O)c2cccc(Cl)c2)cc1Cl | 0.293 |
| O=C(OCc1ccc2c(c1)OCO2)c1ccc(S(=O)(=O)N2CCCC2)cc1 | 3.44 |
| COc1ccc(-c2nsc(SCC(=O)Nc3cc(C)on3)n2)cc1 | 11.9 |
| O=S(=O)(c1ccccc1Cl)N1CCC(Cc2ccccc2)CC1 | 13.5 |
| CN1C2C=C(N(C(=O)c3ccc(Cl)cc3)c3ccccc3)CC1CC2.Cl (stereo not drawn) | -69.8 |
| CC(CCN1C(Nc2ccccc2)=NC[C@@H]1Cc1ccccc1)c1ccccc1 (stereo partly drawn) | -52.7 |
| COc1ccc(CN(C)CC(O)COC(c2ccc(OC)cc2)c2ccc(OC)cc2)cc1 (stereo not drawn) | -80.8 |
| COc1cc(C)ccc1OCc1cc(C(=O)N(C)CCCN2CCOCC2)no1 | -7.67 |
| COc1ccc(CC(=O)N2CCN(S(=O)(=O)c3cc(Cl)ccc3Cl)CC2)cc1 | 14 |
| CCCCn1nnc(NC(=O)Cc2ccc(Cl)cc2)n1 | -4.74 |

| SMILES | hERG current change (%, negative = inhibition) at 1uM [%] |
| --- | --- |
| O=C(O)c1cccc(N=NN2CCCCCC2)c1 | 8.11 |
| CCOc1nc(-c2ccccc2)ccc1-c1noc(-c2cccnc2)n1 | 7.07 |
| COc1cccc(Cn2c(NCC(C)C)nc3c2c(=O)n(C)c(=O)n3C)c1 | -7.04 |
| CCN1C(=O)N(CC)C2NC(=S)NC21 (stereo not drawn) | 7.44 |
| CCN(C(=O)CSc1nc2cc(Cl)ccc2c(=O)n1CC(C)C)C1CCS(=O)(=O)C1 (stereo not drawn) | 10.7 |
| CCC1CN(C(=O)N2CCC(C(=O)NCCc3ccccc3)CC2)c2ccccc2O1 (stereo not drawn) | 8.85 |
| CC(=O)Nc1ccc(N(C(=O)c2ccccn2)C(C(=O)NC2CCCCC2)c2ccc(F)cc2)cc1 (stereo not drawn) | 12.2 |
| COC(=O)Nc1c(C(=O)OC)cc(OC)c(OC)c1OC | 6.05 |
| O=[N+]([O-])c1ccc(C[n+]2cccc3c4ccccc4ccc32)cc1.[Br-] | -18 |
| Oc1c(C=Nc2ccccc2)sc2ccccc12 | 12.4 |
| CCOC(=O)c1c(NC(=S)Nc2ccccc2)sc2c1CCN(CCc1ccccc1)C2 | 2.54 |
| Cn1c(CSCc2ccccc2Cl)nnc1SCC(=O)Nc1nccs1 | 2.67 |
| CCc1ccc(-c2cc(C)no2)cc1S(=O)(=O)N1CCN(C(=O)c2ccco2)CC1 | -4.73 |
| COc1ccc(N2CCN(CCCNC(=O)C(=O)c3c(C)n(C)c4ccccc34)CC2)cc1 | -9.85 |
| CS(=O)(=O)N(CC(=O)N1CCN(Cc2ccccc2)CC1)c1cccc(Cl)c1 | -23 |
| COc1cccc(CN2CCCC(C(=O)Nc3ccc(-c4cscn4)cc3)C2)c1 (stereo not drawn) | -10.8 |
| O=C(c1ccc(C(F)(F)F)cc1)C1CCCN(C2CCSCC2)C1 (stereo not drawn) | -64.4 |
| CCOC(=O)C1CCCN(CCC(=O)Nc2cc(C)ccc2C)C1.Cl (stereo not drawn) | -8.02 |
| Cc1cc(C)c(S(=O)(=O)NCC2CCC(C(=O)NCCCN3CCC(C)CC3)CC2)c(C)c1 (stereo not drawn) | -52.9 |
| Cc1nn(C)cc1CN1CCC(CO)(CCOc2ccccc2)CC1 | 8.14 |
| O=C(COc1ccc(Cl)cc1)Nc1ccc(Cl)cn1 | -2 |
| COc1ccccc1CNC(=O)CN1CCC(n2cnc3cc(F)ccc32)CC1 | -59.1 |

— article PMC4336329 (PLoS ONE, 2015)
